Screening results from PubChem BioAssay.
DT40 TDP1 CPT = growth inhibition of DT40 Tdp1-/-;hTDP1 cells with camptothecin (screen for TDP1 inhibitors); Potency, µM (doses to about 46.2 µM), inactives show at the top dose activity change, negative = growth inhibition, actives largely listed as inhibitors; actives 12% (n = 420,000); chicken DT40 Tdp1-/-;hTDP1 cells + 20 nM CPT, ATP luminescence, 48 h; AID 686979; further: nearly all actives have a fitted effect of over 55% in size
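Chicken DT40 Tdp1-/- cells stably complemented with human TDP1 were seeded at 400 cells/well in medium containing 20 nM camptothecin, exposed to pin-transferred compounds, and grown at 37 °C for at least 48 hr. Viability was read as ATP luminescence.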
HT1080 IDH1KD tx = toxicity to HT-1080 IDH1 knockdown cells (counter line). Potency, µM (doses to about 46.1 µM), for the others: at the top dose activity, negative = toxicity, usual class: cytotoxic. AID 686971. actives 2% (n = 360,000). HT-1080 IDH1 knockdown viability, ATP luminescence, 48 h;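 further: 0% = DMSO wells and -100% = cell-free medium wells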
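Cytotoxicity counter-line: IDH1KD HT-1080, 48 h, CellTiter-Glo. Curves classed by r2, magnitude and activity.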
DT40 TDP1 no CPT = qHTS for Inhibitors of human tyrosyl-DNA phosphodiesterase 1 (TDP1): qHTS in cells in absence of CPT; DT40 Tdp1-/- hTDP1 cells, no CPT, ATP luminescence, 48 h; Potency, µM (highest dose often 46.2 µM), for the others: at the top dose activity change, negative = growth inhibition, most hits filed as inhibitors; actives 15% (n = 420,000); AID 686978, 2013; further: nearly all actives have a fitted effect of over 55% in size
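Chicken DT40 Tdp1-/- cells complemented with human TDP1, screened without camptothecin (DMSO vehicle only), 400 cells/well. Compounds pin-transferred, cells incubated at 37 °C for at least 48 hr. Growth read as ATP-dependent luminescence (CellTiter-Glo, 30 min at RT).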
KB-V1 MDR tox = KB-V1 MDR subline cytotoxicity; actives 3.4% (n = 400,000); Potency, µM (series often up to 46.1 µM), actives largely listed as cytotoxic; KB-V1 MDR cells viability, CellTiter-Glo, 72 h; AID 1347076; further: nearly all actives have a fitted effect of over 60% in size
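KB-V1 MDR subline cells in DMEM (phenol-red free, 10% FBS) exposed to compounds in qHTS concentration series for 72 h at 37 degrees C. Viability read by CellTiter-Glo luminescence; concentration-effect curves fitted after normalization and correction.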
HT1080NT lethal = kills 2HG-producing HT-1080-NT fibrosarcoma cells. HT-1080-NT fibrosarcoma viability, CellTiter-Glo ATP luminescence, 48 h. Potency, µM (doses to about 46.1 µM), without a hit: at the top dose activity, negative = less viability, usual class: cytotoxic. actives 1.6% (n = 360,000);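 further: NT is the 2HG producing partner of a matched IDH1 knockdown line; 0% = DMSO-treated cells and -100% = media-only wells without cells; nearly all actives have a fitted effect of over 55% in size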
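Compounds were tested in concentration-response format on HT-1080-NT cells for 48 hours at 37 degrees C. Cell viability came from CellTiter-Glo luminescence; curves were classified by r2, response magnitude and activity.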
KB-3-1 tox = kills parental KB-3-1 adenocarcinoma cells. KB-3-1 viability, CellTiter-Glo ATP luminescence, 72 h. Potency, µM (top dose mostly 46.1 µM), most hits filed as cytotoxic. actives 1.4% (n = 400,000); further: nearly all actives have a fitted effect of over 60% in size
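72 h, 37 °C compound treatment of KB-3-1 parental cells; CellTiter-Glo added, 10 min, luminescence read. Data corrected against DMSO-only plates and normalized before curve fitting.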
The depositor's hits bear a star; i = inactive; ? = inconclusive; nt = no result given; [ ] = dose if it differs, or a comment. Most compounds without a hit are left out; they make up all but 19% or so of the library. The call rests on the fitted dose curve; in most records, active means well fitted curve in the direction sought with a large enough effect; inconclusive means small, poorly fitted or top-dose-only effect, or another doubt; inactive means no such curve, though single readings can be large; an effect the other way counts as inactive or inconclusive. Unless noted, on the % scale 0 is the no-effect control and ±100 the full control effect; potency means the concentration at half of the fitted maximal effect.

SMILES | DT40 TDP1 CPT | HT1080 IDH1KD tx | DT40 TDP1 no CPT | KB-V1 MDR tox | HT1080NT lethal | KB-3-1 tox
CC(C)(C)OC(=O)N1CCC(CC2CC(c3ccccc3)=NO2)(C(=O)NCc2ccccc2)CC1 (stereo not given) | ? | 1.7% | ? | i | 2.2% | i
CCCN=C1N(CC)C[C@@H]2[C@@H]3C(=O)N(C)C(=O)[C@@H]3[C@](CC)(C(=O)OC)N12 | -0.5% | 2.7% | -3.0% | i | 4.6% | i
Oc1[nH]c(N=C2N=c3ccccc3=N2)c2ccccc12 | 0.581µM* | ? | 0.92µM* | ? | ? | ?
O=C(O)c1ccc(S(=O)(=O)c2ccc3c(c2)C(=O)N(NC(=O)c2ccc(O)cc2)C3=O)cc1 | 10.2% | 4.0% | 19.6% | i | 3.6% | i
COc1cccc(N/C(SCc2ccccc2C)=C(/C#N)C(=O)NCc2cccs2)c1 | ? | -16.5% | ? | 5.17µM* | -14.2% | i
O=C(COc1ccc(F)cc1)NCC1(N2CCCCC2)CCCCC1 | 1.1% | -15.2% | 2.1% | i | -1.5% | i
CCOC(=O)N1CCN(c2c(F)cc3[nH]c(=S)[nH]c3c2Br)CC1 | ? | ? | 18.4µM* | 8.2µM* | 15.8µM* | ?
FC(F)(F)c1ccccc1-c1nc(NC2CCNCC2)c2ccccc2n1 | 14.6µM* | nt | ? | nt | nt | nt
CC[n+]1c(C)cc(C)n1-c1ccccc1 | ? | 0.7% | ? | i | 6.3% | ?
CC1CCCCN1CCCNC(=O)c1[nH]c2ccccc2c1Sc1ccc(Cl)cc1 (stereo not given) | 10.3µM* | nt | 13µM* | i | nt | i
Cc1cccc2c1-c1sc(C(=O)N(C)c3cccc(Cl)c3)cc1CO2 | 16.4µM* | nt | ? | i | nt | i
CCC(Sc1ncc(S(=O)(=O)c2ccc(Cl)cc2)c(=O)[nH]1)C(=O)Nc1ccc(OC)cc1 (stereo not given) | nt | nt | nt | i | nt | i
COc1ccc2c(c1OC)C(=O)N1C2SC(C)(C)[C@H]1C(=O)NC1CC1 (stereo not given in full) | 10.8% | 6.1% | 2.0% | i | 6.7% | i
OCCCCCNc1ncnc2ccccc12 | 8.2µM* | -16.9% | 7.31µM* | i | -2.5% | i
COCCCNC(=O)c1cc2c(=O)n(C)c3ccccc3c2n1C | 18.4µM* | -26.7% | ? | 16.4µM* | -17.0% | 10.3µM*
O=C1CCC[C@@H]2C=C[C@H](c3ccc(Br)cc3)[C@H]3CCN1[C@@H]32 | ? | -14.0% | 18.4µM* | i | -1.6% | ?
CCOCCCn1c(=N)c(S(=O)(=O)c2ccccc2)cc2c(=O)n3cc(C)ccc3nc21 | ? | 13.7% | 16.4µM* | ? | 5.8% | i
O=C(c1ccc(Sc2ccccc2)c([N+](=O)[O-])c1)N1CCOCC1 | -24.5% | -3.0% | ? | i | -1.5% | i
CCCCCC(=O)Nc1cc2[nH]c(=O)cc(COC)c2cc1C | -14.7% | -6.6% | -1.7% | i | 1.2% | i
O=C(c1ccoc1)N1CCC2(CC1)Oc1ccc(Cl)cc1C(=O)C21CC(c2ccc(Cl)cc2)=NO1 (stereo not given) | 20.6µM* | -2.8% | ? | i | -1.4% | i
CCc1ccccc1NC(=O)CN1C(=O)c2ccccc2S1(=O)=O | 3.8% | 2.2% | 9.5% | i | 12.0% | i
Cc1cccc(-n2c(SCc3ccc(C#N)cc3)nnc2-c2c[nH]c3ccccc23)c1 | ? | ? | ? | 3.26µM* | ? | ?
Cc1nc(NC(=O)CCl)sc1C(=O)N(C)C | 13µM* | -24.2% | 14.6µM* | i | ? | i
C=CCNC(=O)c1ccc([N+](=O)[O-])c(Cl)c1 | 0.0% | 2.5% | -0.8% | i | 4.2% | i
O=[N+]([O-])c1ccc(N/N=C/c2ccc(O)c(O)c2O)c(S(=O)(=O)N2CCOCC2)c1 | 4.11µM* | -12.8% | ? | i | -15.8% | i
SMILES | DT40 TDP1 CPT | HT1080 IDH1KD tx | DT40 TDP1 no CPT | KB-V1 MDR tox | HT1080NT lethal | KB-3-1 tox
CCc1ccc(C(=O)NNC(=O)c2ccc(OCC(=O)N3CCOCC3)c(OC)c2)cc1 | 2.8% | 0.4% | 14.1% | ? | 1.3% | i
CN1CCC(Oc2ccc(Sc3ccccc3)cc2)CC1 | ? | -18.3% | 23.1µM* | ? | -11.0% | ?
COCCC1CCCCN1C(=O)c1cccc(OC2CCN(C3CCCC3)CC2)c1 (stereo not given) | -0.8% | 2.1% | -27.8% | i | -2.0% | i
CN1CCc2c(sc3c2c(=O)n(-c2ccccc2)c2nnc(SCc4ccc(Cl)cc4)n32)C1 | 13µM* | 2.6% | ? | i | 5.6% | ?
CCOc1cc2[nH]c(=S)n(C(C)C)c(=O)c2cc1OCC | 18.4µM* | -10.7% | ? | ? | -10.8% | i
CSc1ccccc1NC(=O)CSc1nncs1 | 3.5% | -12.8% | 1.0% | i | -2.2% | i
CCn1c(C)c(C(C)=O)c(N2CCN(c3ccc(F)cc3)CC2)nc1=S | -7.9% | 9.1% | -3.4% | i | 14.3% | i
O=C(CN1CCN(c2ccccc2)CC1)Nc1ccc(OCc2ccccc2)cc1 | ? | -13.1% | ? | ? | -5.4% | i
CN(C(=O)c1cccc(NC(=O)Cc2cccc(NC(=O)C3CCCN(C(=O)C4CCCC4)C3)c2)c1)C1CC1 (stereo not given) | -23.9% | -0.6% | ? | i | 1.6% | i
CCCCn1c(N)c(N(CC(C)C)C(=O)C2=COCCO2)c(=O)[nH]c1=O | 4.6% | -20.4% | 3.3% | i | -0.6% | i
CCN(CC)Cc1nc2c(c(=O)[nH]1)C(CC)(CC)Cc1ccccc1-2 | ? | 8.3% | ? | ? | 2.2% | i
CC(C)(C)OC(=O)N1CCC[C@H]1c1nnc(SCc2ccc(Cl)cc2)o1 | ? | 0.8% | 20.6µM* | ? | 14.0% | i
Cc1ccc(Cl)cc1NC(=O)N[C@@H](C)C(=O)O | 1.8% | 12.5% | -1.6% | i | 17.2% | i
CC(C)(C)NC(=O)C(c1ccccc1)n1c(-c2ccc(-c3ccccc3)cc2)nc2ccccc21 (stereo not given) | ? | -7.6% | ? | ? | -4.6% | i
CCOC(=O)c1c(C)[nH]c(C(=O)OCC(=O)Nc2sc(C(=O)N(C)C)c(C)c2C(=O)OCC)c1C | ? | -0.7% | 23.1µM* | ? | -11.4% | i
Cc1csc(-c2nc3ccccc3n2C(C(=O)NC(C)(C)C)c2cc3ccccc3o2)c1 (stereo not given) | ? | ? | 14.6µM* | i | ? | i
COC(=O)C1=C(C)N=C2SC(C#N)=C(N)N2C1c1ccc(OC)cc1 (stereo not given) | -20.8% | -22.6% | -29.8% | i | -20.6% | i
